PubChem BioAssay AID2315 (National Center for Advancing Translational Sciences (NCATS), 2010)
The whole screen tested about 290,000 compounds, of which about 27,000 (9.3%) were called active. Many of the other results were omitted from the sample, so actives are more common in it than they were. A number with no mark means an inactive call. Cut-off read from the data, not from the text of the source: active = inhibition mostly above about 28% (no sharp cut-off); inactive = mostly below about 43%. Where a SMILES comes first, the peptide text is derived from it. Bridges are numbered along the chain shown (N, C = ends).

assay: A qHTS for Small Molecule Inhibitors of Shiga Toxin; settings: Vero cells, Shiga toxin protein synthesis inhibition reporter; at 38.7 µM, hits give high values; note: 0% is about no effect

Row | SMILES | inhibition
1 | CCn1c(SCC(=O)Nc2ccc(S(=O)(=O)Nc3onc(C)c3C)cc2)nnc1-c1ccccc1 | -13.6%
2 | CC(C)N(Cc1nc(-c2ccc3c(c2)OCO3)no1)CC1CCC(=O)N1 (stereo not given) | -4.06%
3 | CCCCc1ccc(NC(=S)NCCCN2CCOCC2)cc1 | -8.23%
4 | Cc1c(NC(=O)Nc2cccc([N+](=O)[O-])c2)c(=O)n(-c2ccccc2)n1C | -5.21%
5 | O=C(CCN1c2ccccc2Sc2ccccc21)Nc1ccccc1 | -1.29%
6 | C=C(C)C(=O)Nc1cccc(C(C)=O)c1 | -10.8%
7 | CN(Cc1ccccc1)C(=O)CSc1nc2ccccc2[nH]1 | 70.2% (active)
8 | CCc1ccccc1OCC(=O)Nc1ccc2c(c1)OCCO2 | 54.9% (active)
9 | CCOC(=O)C(C)n1cnc2sc(C)c(C)c2c1=O (stereo not given) | 17.6%
10 | CCC(CC)c1nnc(NC(=O)C2CCN(C(=O)c3ccco3)CC2)s1 | 4.71%
11 | CC(=O)CCC(=O)c1ccc2ccccc2c1 | 52.7% (active)
12 | Cc1ccc(Nc2nc(C)cc(C)c2C(N)=O)cc1 | -8.95%
13 | CCC(=O)Oc1cccc(C(=O)Nc2ccc(-c3nnc(-c4ccco4)o3)cc2)c1 | 90.4% (active)
14 | COC(=O)CC1=NN(c2ccccc2)C(=O)C1 | 17.6%
15 | CCC(C)Cn1c(O)cc2nn(-c3nc4ccccc4s3)c(=O)c-2c1C (stereo not given) | 29.1%
16 | CCc1cccc(CC)c1NC(=S)NCc1ccc2[nH]c(C)cc2c1 | -9.97%
17 | O=C(N/C(=C/c1ccc(Cl)cc1)C(=O)N1CCCCC1)c1ccco1 | 5.11%
18 | c1ccc(-n2ncc3c(N4CCCC4)ncnc32)cc1 | 27.5%
19 | COc1ccc2nc(Nc3nc4cc5c(cc4s3)OCCO5)sc2c1 | 46.4% (active)
20 | CCOc1ccccc1NC(=O)Cn1ncc2ccc([N+](=O)[O-])cc21 | -3.64%
21 | C[C@@H](O)[C@@H]1NC(=O)[C@H](CCCCN)NC(=O)[C@H](Cc2c[nH]c3ccccc23)NC(=O)[C@H](Cc2ccccc2)NC(=O)[C@H](Cc2ccccc2)NC(=O)[C@H](CC(N)=O)NC(=O)[C@H](CCCCN)NC(=O)[C@@H](NC(=O)[C@@H]2CCCN2)CSSC[C@@H](C(=O)N[C@@H](CCCCN)C(=O)O)NC(=O)[C@H](CO)NC(=O)[C@H](CO)NC(=O)[C@H](Cc2ccccc2)NC1=O (H-PCKNFFWKTFSSCK-OH; disulfide 2-13) | -9.69%
22 | Cc1ccc(-n2nc3ccc(NC(=O)/C=C/c4ccco4)cc3n2)cc1C | 63.8% (active)
23 | Cc1nc2nc(SCC(=O)Nc3cccc(F)c3)[nH]c2cc1Br | 6.55%

Row | SMILES | inhibition
24 | CC(C)(C)c1ccc(Cn2nnc3c(=O)[nH]c(C4CCCN(C(=O)c5ccco5)C4)nc32)cc1 (stereo not given) | 2.02%
25 | COc1ccc(NC(=O)CCC(=O)Nc2cc(OC)c(NC(=O)c3ccco3)cc2OC)c(OC)c1 | 2.68%
26 | CC(=O)c1nn(-c2cccc(C(F)(F)F)c2)c(=O)[nH]c1=O | 21.6%
27 | Cc1cccc(Nc2nc(-c3ccccc3)cs2)n1 | 150% (active)
28 | O=C(NCCc1ccc(Cl)cc1)C1CCCN1C(=O)NCc1ccccc1 (stereo not given) | 2.06%
29 | O=C(Cn1c(=O)sc2ccccc21)Nc1nc2c(s1)CCCC2 | 22.4%
30 | NS(=O)(=O)c1ccc(NC(=S)N2CCCC2)cc1 | -27.4%
31 | Cc1cccc(N2C(=O)SC(SC(=Nc3ccccc3)Nc3ccccc3)C2=O)c1 (stereo not given) | 83.9% (active)
32 | O=C(CSc1nc(-c2ccccc2)cs1)Nc1cccc([N+](=O)[O-])c1 | 81.3% (active)
33 | CC(=O)Nc1cccc([N+](=O)[O-])c1 | 17.7%
34 | COc1ccc(C(CC(=O)c2ccccc2)S(=O)(=O)c2ccccc2)cc1 (stereo not given) | 26.9% (active)
35 | Nc1nnnn1/N=C/c1cc([N+](=O)[O-])ccc1O | 19.7%
36 | COc1ccc(NC(=O)C2C3CCC(O3)C2C(=O)O)cc1OC (stereo not given) | -5.78%
37 | CCCc1ccc(-c2csc(NC(=O)Cc3cccs3)n2)cc1 | 13%
38 | COc1cc2c(cc1OC)C(c1ccccc1Br)NC(=O)C2 (stereo not given) | -13.7%
39 | COc1ccc(NC(=O)c2cc([N+](=O)[O-])ccc2NC(=O)CNC2CCCCC2C)c(OC)c1 (stereo not given) | 7.27%
40 | Cc1ccc(-n2c(C)cc(C(=O)CSc3nnc4ccccn34)c2C)cc1 | 48.6% (active)
41 | CCOC(=O)C1CCN(c2ccc(C(=O)O)cc2[N+](=O)[O-])CC1 | -7.98%
42 | CC(=O)c1cc(-c2ccccc2)n(CCC(=O)NC2CCCCCC2)c1C | 10.9%
43 | Cc1cccc(CNS(=O)(=O)c2ccc(-c3cnc(C4CC4)o3)cc2)c1 | 13.9%
44 | Cc1ccccc1CN1CCC(C(=O)Nc2ccc(Oc3cccnc3)cc2)CC1 | -3.91%
45 | O=C(NC1CCCC1)C(c1ccc(Cl)cc1)N(C(=O)c1csnn1)C1CC1 (stereo not given) | 2.36%
46 | CC(C)=CCCC(C)CN1CCC(n2nccc2NC(=O)c2ccccc2)CC1 (stereo not given) | -5.43%

Row | SMILES | inhibition
47 | O=C(NC1CCCC1)C1CC(=O)N(c2ccc(F)cc2)C1 (stereo not given) | -11.9%
48 | Oc1ccc(-c2csc(Nc3cccnc3)n2)cc1 | 121% (active)
49 | O=C(O)Cn1c(Cc2ccccc2)nc2ccccc21 | -5.35%
50 | Cc1ccc(Sc2cc(C(=O)c3ccccc3C(=O)O)ccc2[N+](=O)[O-])cc1 | 1.21%
51 | COc1ccc2[nH]c(C(=O)N3CCN(C)CC3)c(C)c2c1 | -9.68%
52 | O=C(N/C(=C\c1ccc([N+](=O)[O-])cc1)C(=O)N1CCOCC1)c1cccc(Br)c1 | -35.2%
53 | COc1ccc(SCc2noc(C(=O)NCC3CCCO3)c2C(=O)O)cc1 (stereo not given) | -6.14%
54 | CCC(C(=O)NC1CCCCC1)N(C(=O)c1snc(C(N)=O)c1N)c1ccc(OC)cc1OC (stereo not given) | 16.5%
55 | CSc1cccc(NC(=O)CSc2ccccc2)c1 | 3.54% (active)
56 | O=C(O)CCCC(=O)N1N=C(c2ccco2)CC1c1ccco1 (stereo not given) | -14%
57 | COCCNC(=O)CN(Cc1ccco1)C(=O)CCC(=O)Nc1nccs1 | -8.05%
58 | Cc1cccc(N=Nc2c(O)[nH]c3ccc(F)cc23)c1 | 143% (active)
59 | CC1CN(C(=O)CCC(=O)NCc2cccnc2)c2ccccc2O1 (stereo not given) | -5.3%
60 | CCOC(=O)c1cc2c(nc1NC(=S)Nc1ccccc1)CC(C)(CC)OC2 (stereo not given) | -8.83%
61 | Cc1ccc(OCC(=O)Nc2ccc(S(=O)(=O)Nc3ccccn3)cc2)cc1 | 2.76%
62 | C=CCSc1nc2ccccc2[nH]1 | 14.5%
63 | O=C(O)c1cccc(N2C(=O)Nc3ccccc3N2O)c1 | 11.8%
64 | Cc1cc(NC(=O)COC(=O)c2ccc(F)c(S(=O)(=O)N3CCOCC3)c2)no1 | -2.48%
65 | CSC(=S)N/N=C/c1c[nH]c2ccccc12 | 18.5%
66 | C=CCSc1nnc(N2C(=O)C(O)=C(C(=O)c3ccco3)C2c2ccc(F)cc2)s1 (stereo not given) | 19.6%
67 | O=C(NCc1ccccc1Cl)C1CCN(S(=O)(=O)c2cccc3nonc23)CC1 | 9.83%
68 | Cc1ccc(CNC(=O)CCN2C(=O)[C@@H]3Cc4ccccc4CN3C2=O)cc1 | 8.09%
69 | CCOc1ccc(N=Cc2c(O)n(-c3cccc(C)n3)c(=O)c3ccccc23)cc1 | -15.9%

Row | SMILES | inhibition
70 | Cc1ccc(CNC(=O)C2(C(F)(F)F)C/C(=C\CCO)CCCO2)o1 (stereo not given) | -7.08%
71 | Nc1ncc(CN2CCCC(C(=O)Nc3ccc(-c4ccco4)cc3)C2)cn1 (stereo not given) | 1.36%
72 | Cc1ccc2c(c1)N(CC(=O)NCCc1ccc(Cl)cc1)C(=O)c1cccnc1O2 | 4.91%
73 | Cc1cc(S(=O)(=O)Nc2ccc(C(=O)NCC(c3ccco3)N3CCCC3)cc2)ccc1F (stereo not given) | -11.6%
74 | Cc1csc(NC(=O)CN2CCCCCC2)n1 | -8.35%
75 | Cc1ccc(NC(=O)CC(=O)Nc2ccc(C)cc2)cc1 | -2.71%
76 | CN(C)/C=C(/C(=O)c1ccccc1)S(=O)(=O)c1ccc(Cl)cc1 | 13.2%
77 | CCN(CC)c1ccc(C(=O)N/N=C(\C)c2cccc(OC)c2)cc1 | 22.3%
78 | COc1ccccc1C(=O)Nc1cccc(C(=O)N2CCOCC2)c1 | -11.1%
79 | CC(=O)Oc1ccc(-c2cccc(C(=O)N3CCCCC3)c2)cc1 | 37.3%
80 | Cn1c(=O)c2c(nc(N3CCCCCC3)n2CC(=O)c2ccc(Br)cc2)n(C)c1=O | 2.71%
81 | Cc1nc2c(c(=O)n1Cc1ccco1)c1nc3ccccc3nc1n2Cc1ccccc1 | -14%
82 | CSc1ccccc1NC(=O)c1cc(Cl)sc1Cl | 25.1%
83 | CN(CC1CCCN(CCc2cccc(C(F)(F)F)c2)C1)C(=O)c1ccc2nc[nH]c2c1 (stereo not given) | -2.32%
84 | O=C(Nc1ccc(Br)cc1)c1cc(S(=O)(=O)Nc2ccccn2)ccc1Cl | -18.3%
85 | CCOC(=O)N1CCC(N2Cc3cccc(C(=O)Nc4ccc(S(=O)(=O)N(CC)CC)cc4)c3C2=O)CC1 | -14%
86 | O=C1N=C(N2CCc3ccccc3C2)S/C1=C\c1ccc(O)cc1 | 33%
87 | Cc1nc2nc(C)c(NS(=O)(=O)c3ccc(C(C)(C)C)cc3)c(=O)n2[nH]1 | -4.52%
88 | CCc1ccc2oc(-c3ccc(N)cc3)nc2c1 | 47.9% (active)
89 | Cc1c(CC(=O)NCC(=O)NCC(=O)O)c(=O)oc2cc3oc4c(c3cc12)CCCC4 | 2.91%
90 | COC(=O)c1c(C)[nH]c(C(=O)/C=C/c2ccc(Cl)cc2)c1C | 54.7% (active)
